Bioassay records as filed in PubChem BioAssay.
A selection: hits, their analogues and other compounds. The true share with any hit is near 0.99%.
Cardiac RTF inh: cardiac RTF calcium sensitivity inhibitors, primary screen, biochemical, IANBD-TnC fluorescence, EC70 calcium; Troponin I, cardiac muscle (Homo sapiens) + Troponin T, cardiac muscle (Homo sapiens) + …; inhibition, % at 7.15 µM; IANBD-labeled cardiac RTF, Ca2+ fluorescence; 0.12% of 340,000 active;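 active = inhibition above the mean inhibition of all tested compounds plus 3 SD, cut at about 17% in these data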;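 note: assay run at fixed EC70 calcium of 1.6 mM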
LANA DNA inh: inhibitors of KSHV C-LANA binding to DNA, primary screen, biochemical, fluorescence polarization, FAM-LBS DNA, MBP-C-LANA, single point; inhibition, % at 9 µM; 0.078% of 340,000 active; AID 504423, 2011;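 active = highest replicate inhibition at or above 60% at 9 µM, even if other replicates fall short; inactive = all replicates below 60% inhibition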
Keap1-Nrf2 PPI: Keap1-Nrf2 protein-protein interaction inhibitors, primary screen, biochemical, fluorescence polarization, single point; Kelch-like ECH-associated protein 1 (Homo sapiens), Q14145; Keap1 Kelch-Nrf2 peptide fluorescence polarization, 1536-well; inhibition, % at 9.4 µM; 0.15% of 340,000 active; AID 504523, 2011; in the data active = inhibition above about 12%;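 note: human Keap1 Kelch domain with fluorescein labeled Nrf2 9mer peptide probe; higher means more block of Keap1 binding to Nrf2 peptide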
Target sequence (Q14145 whole entry, looked up, the tested form may be a part): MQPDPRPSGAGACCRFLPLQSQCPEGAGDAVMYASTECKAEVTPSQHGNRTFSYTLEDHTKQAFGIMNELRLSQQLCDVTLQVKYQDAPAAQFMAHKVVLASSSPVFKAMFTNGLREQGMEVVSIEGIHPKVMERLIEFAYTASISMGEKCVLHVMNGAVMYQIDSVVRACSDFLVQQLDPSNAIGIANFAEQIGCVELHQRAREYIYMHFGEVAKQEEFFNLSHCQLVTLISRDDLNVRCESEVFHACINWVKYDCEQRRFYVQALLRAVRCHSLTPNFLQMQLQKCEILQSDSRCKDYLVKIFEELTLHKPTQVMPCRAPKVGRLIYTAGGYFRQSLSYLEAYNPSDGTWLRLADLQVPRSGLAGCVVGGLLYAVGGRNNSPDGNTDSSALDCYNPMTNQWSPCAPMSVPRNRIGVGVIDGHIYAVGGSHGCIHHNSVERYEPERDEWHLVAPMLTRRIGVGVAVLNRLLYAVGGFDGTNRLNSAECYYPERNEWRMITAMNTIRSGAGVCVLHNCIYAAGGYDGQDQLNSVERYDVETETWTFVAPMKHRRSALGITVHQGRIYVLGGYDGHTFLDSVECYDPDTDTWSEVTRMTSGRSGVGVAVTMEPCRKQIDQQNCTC
LANA-H2B inh: blockers of LANA interaction with H2A/H2B – biochemical, FP readout, HTS, primary screen; cell-free LANA-H2A/H2B peptide, fluorescence polarization; inhibition, % (concentration not given with the values); 0.6% of 320,000 active; in the data active = inhibition mostly above about 10%, no sharp cut-off; inactive = mostly below about 6.7%
cardiac RTF act: cardiac RTF calcium sensitivity activators, primary screen, biochemical, IANBD-TnC fluorescence, EC20 calcium | 0.24% of 340,000 active | AID 493008, 2010 | Troponin I, cardiac muscle (Homo sapiens) + Troponin T, cardiac muscle (Homo sapiens) + … | IANBD-labeled TnC RTF fluorescence at EC20 calcium; 0% EC20 calcium, 100% full calcium | activation, % at 7.2 µM;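 active = activation above the mean over all tested compounds plus 3 SD, cut at about 30% in these data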;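 note: rise in fluorescence read as greater calcium sensitivity of cardiac thin filaments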
Hits are given with their value.

Screening CCOC(=O)N1CCN(C(=O)/C=C/c2ccc(C(C)(C)C)cc2)CC1 returned Cardiac RTF inh inactive, LANA DNA inh inactive, Keap1-Nrf2 PPI inactive, LANA-H2B inh 37.5 and cardiac RTF act inactive.
`Cc1ccccc1-n1nc(C)c(N=O)c1N` gave Cardiac RTF inh inactive, LANA DNA inh inactive, Keap1-Nrf2 PPI inactive, LANA-H2B inh 30.3 and cardiac RTF act inactive.
O=C(O)c1ccc(Cl)c(S(=O)(=O)Nc2cccc(C(=O)Nc3cccc(C(F)(F)F)c3)c2)c1 was read as Cardiac RTF inh inactive, LANA DNA inh inactive, Keap1-Nrf2 PPI inactive, LANA-H2B inh 69.6 and cardiac RTF act inactive.
`CC(=O)C1=C(O)C(=O)N(c2ccc(C(=O)O)cc2)C1c1ccc([N+](=O)[O-])cc1` (stereo unspecified) gave Cardiac RTF inh inactive, LANA DNA inh inactive, Keap1-Nrf2 PPI inactive, LANA-H2B inh 13.1 and cardiac RTF act inactive.
For COc1cc(OC)cc(C(=O)Nc2nnc(SCC(=O)NCc3ccco3)s2)c1 the results were Cardiac RTF inh inactive, LANA DNA inh inactive, Keap1-Nrf2 PPI inactive, LANA-H2B inh 39.2 and cardiac RTF act inactive.
Screening C=CCn1c(SC(C)C(=O)NCC2CCCO2)nnc1-c1ccc(OC)cc1 (stereo unspecified) returned Cardiac RTF inh inactive, LANA DNA inh inactive, Keap1-Nrf2 PPI inactive, LANA-H2B inh inactive and cardiac RTF act inactive.
Screening CC1c2c([nH]c3ccccc23)CCC1C(=O)O (stereo unspecified) returned Cardiac RTF inh inactive, LANA DNA inh inactive, Keap1-Nrf2 PPI inactive, LANA-H2B inh inactive and cardiac RTF act inactive.
Screening Cn1c(N)c(C(=O)COC(=O)/C=C/c2ccc(Cl)cc2)c(=O)n(C)c1=O returned Cardiac RTF inh inactive, LANA DNA inh inactive, Keap1-Nrf2 PPI inactive, LANA-H2B inh 91.9 and cardiac RTF act inactive.
CC(=O)N1CCN(C(=O)c2cc(S(=O)(=O)N3CCN(c4ccccc4)CC3)ccc2Cl)CC1 was read as Cardiac RTF inh inactive, LANA DNA inh inactive, Keap1-Nrf2 PPI inactive and cardiac RTF act inactive.
Cc1cc(C)c2nc(C(F)(F)F)nc(NCCCN3CCCC3=O)c2c1 was read as Cardiac RTF inh inactive, LANA DNA inh inactive, Keap1-Nrf2 PPI inactive, LANA-H2B inh 19.3 and cardiac RTF act inactive.
For Cc1onc(-c2ccccc2Cl)c1C(=O)N1CCN(c2nc3ccccc3s2)CC1 the results were Cardiac RTF inh inactive, LANA DNA inh inactive, Keap1-Nrf2 PPI inactive, LANA-H2B inh inactive and cardiac RTF act inactive.
`CC(=O)c1ccc(N2CCN(S(=O)(=O)c3cn(C)c(C)n3)CC2)cc1` gave Cardiac RTF inh inactive, LANA DNA inh inactive, Keap1-Nrf2 PPI inactive, LANA-H2B inh inactive and cardiac RTF act inactive.
`O=C(C1CCCO1)N1CCN(S(=O)(=O)c2ccc(Cl)cc2)CC1` (stereo unspecified) gave Cardiac RTF inh inactive, LANA DNA inh inactive, Keap1-Nrf2 PPI inactive, LANA-H2B inh inactive and cardiac RTF act inactive.
Screening CN(CC(=O)Nc1cccc(Cl)c1)C1=NS(=O)(=O)c2ccccc21 returned Cardiac RTF inh inactive, LANA DNA inh inactive, Keap1-Nrf2 PPI inactive, LANA-H2B inh inactive and cardiac RTF act inactive.
For CC(=O)n1c(C=Nc2ccc(Cl)cc2)c(O)c2ccccc21 the results were Cardiac RTF inh inactive, LANA DNA inh inactive, Keap1-Nrf2 PPI inactive, LANA-H2B inh inactive and cardiac RTF act 38.
For CCc1cc(C(=O)N2CCN(S(=O)(=O)c3cc(C)ccc3C)CC2)sc1C the results were Cardiac RTF inh inactive, LANA DNA inh inactive, Keap1-Nrf2 PPI inactive, LANA-H2B inh inactive and cardiac RTF act inactive.
`Cc1ccc(NC(=O)c2ccc(NC3=NC4CS(=O)(=O)CC4S3)cc2)cc1` (stereo unspecified) gave Cardiac RTF inh inactive, LANA DNA inh inactive, Keap1-Nrf2 PPI inactive, LANA-H2B inh inactive and cardiac RTF act inactive.
`N#Cc1cnc(NN)nc1` gave Cardiac RTF inh inactive, LANA DNA inh inactive, Keap1-Nrf2 PPI inactive, LANA-H2B inh 165 and cardiac RTF act inactive.
For CCC(C)NC(=O)CC1Oc2ccc(Cl)cc2NC1=O (stereo unspecified) the results were Cardiac RTF inh inactive, LANA DNA inh inactive, Keap1-Nrf2 PPI inactive, LANA-H2B inh inactive and cardiac RTF act inactive.
O=C(c1cc[n+]([O-])cc1)N1CCCC(N2CCN(c3cccc(C(F)(F)F)c3)CC2)C1 (stereo unspecified) was read as Cardiac RTF inh inactive, LANA DNA inh inactive, Keap1-Nrf2 PPI inactive, LANA-H2B inh 21 and cardiac RTF act inactive.
Screening Nc1ccc(-c2cc3ccccc3c(=O)o2)cc1 returned Cardiac RTF inh inactive, LANA DNA inh inactive, Keap1-Nrf2 PPI inactive, LANA-H2B inh inactive and cardiac RTF act inactive.
`CC(=O)Nc1cccc(NC(=O)CSc2n[nH]c(-c3ccccc3)n2)c1` gave Cardiac RTF inh inactive, LANA DNA inh inactive, Keap1-Nrf2 PPI inactive, LANA-H2B inh 20.2 and cardiac RTF act inactive.
`O=S(=O)(O)c1cc(Cl)cc(N=Nc2ccc(O)cc2O)c1O` gave Cardiac RTF inh inactive, LANA DNA inh 83.9, Keap1-Nrf2 PPI inactive and cardiac RTF act inactive.
C=CCn1c(=S)[nH]c2ccccc2c1=O was read as Cardiac RTF inh inactive, LANA DNA inh inactive, Keap1-Nrf2 PPI inactive, LANA-H2B inh 16 and cardiac RTF act inactive.
Screening COc1ccc(/C(N)=N/OC(=O)N2CCOCC2)cc1 returned Cardiac RTF inh inactive, LANA DNA inh inactive, Keap1-Nrf2 PPI inactive, LANA-H2B inh 14 and cardiac RTF act inactive.
For CC(C(=O)N1CCCC1)N(C)CC(=O)Nc1cccc(F)c1 (stereo unspecified) the results were Cardiac RTF inh inactive, LANA DNA inh inactive, Keap1-Nrf2 PPI inactive, LANA-H2B inh inactive and cardiac RTF act inactive.
For N#CC1=C(N)SC(N)=C(C#N)C1c1ccc([N+](=O)[O-])cc1 the results were Cardiac RTF inh inactive, LANA DNA inh inactive, Keap1-Nrf2 PPI inactive, LANA-H2B inh inactive and cardiac RTF act inactive.
`COc1ccc2cc(C(=O)N/N=C/c3sc4ccccc4c3O)ccc2c1` gave Cardiac RTF inh inactive, LANA DNA inh inactive, Keap1-Nrf2 PPI inactive, LANA-H2B inh inactive and cardiac RTF act 109.2.
`O=C(CCc1c[nH]c2ccccc12)OCc1cccc(C(F)(F)F)c1` gave Cardiac RTF inh inactive, LANA DNA inh inactive, Keap1-Nrf2 PPI inactive, LANA-H2B inh inactive and cardiac RTF act inactive.
`Cc1ccc(C)c(N(CC(=O)NCC2CCCO2)C(=O)CCC(=O)Nc2nccs2)c1` (stereo unspecified) gave Cardiac RTF inh inactive, LANA DNA inh inactive, Keap1-Nrf2 PPI inactive, LANA-H2B inh inactive and cardiac RTF act inactive.
`O=C(Cc1c[nH]c2ccccc12)NCc1ccncc1` gave Cardiac RTF inh inactive, LANA DNA inh inactive, Keap1-Nrf2 PPI inactive, LANA-H2B inh inactive and cardiac RTF act inactive.
